Test results as given in PubChem BioAssay (NCI).
About 83,000 compounds went through this panel and 20% of them were active in at least one assay; those are over-represented in the sample as a whole.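 48-hour exposure, single concentration, 96-well plates; percent growth endpoint where 0 means no net growth. Active: below 10.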 Active and inactive are the calls of the source.

Assays:
Assay in all cases: NCI-60 one-dose screen, 48 h (100 = growth as untreated, 0 = no growth, -100 = all killed)
Conditions in all cases: 10 µM unless noted
HCT-15 colon = test system: HCT-15 colon
HT29 colon = test system: HT29 colon
SNB-75 CNS = test system: SNB-75 CNS
SNB-19 CNS = test system: SNB-19 CNS
U251 CNS = test system: U251 CNS
PC-3 prostate = test system: PC-3 prostate
SK-MEL-5 melanoma = test system: SK-MEL-5 melanoma
UACC-62 melanoma = test system: UACC-62 melanoma
LOX IMVI melanoma = test system: LOX IMVI melanoma
SK-MEL-28 melanoma = test system: SK-MEL-28 melanoma

Measured: growth

N#Cc1ccc(Oc2ccc3ccc(=O)oc3c2)cc1
inactive: HCT-15 colon 98% | HT29 colon 114% | SNB-75 CNS 97.2% | SNB-19 CNS 89.3% | U251 CNS 91.7% | PC-3 prostate 94.5% | SK-MEL-5 melanoma 103% | UACC-62 melanoma 88.3% | LOX IMVI melanoma 93.4% | SK-MEL-28 melanoma 107%

CCCCC1=c2c([nH]c3ccc(OC)cc23)=NC2C=CC=NC12 (stereo not given)
inactive: HCT-15 colon 84.2% | HT29 colon 77.8% | SNB-75 CNS 92.9% | SNB-19 CNS 104% | U251 CNS 103% | PC-3 prostate 86.1% | SK-MEL-5 melanoma 84.3% | UACC-62 melanoma 94.5% | LOX IMVI melanoma 91.4% | SK-MEL-28 melanoma 112%

CCC1S/C(=N\N=C(/C)c2ccc[nH]2)N(c2ccccc2)C1=O (stereo not given)
inactive: HCT-15 colon 96.1% | HT29 colon 87.4% | SNB-75 CNS 105% | SNB-19 CNS 106% | U251 CNS 108% | PC-3 prostate 94.2% | SK-MEL-5 melanoma 79% | UACC-62 melanoma 101% | LOX IMVI melanoma 110% | SK-MEL-28 melanoma 110%

NS(=O)(=O)c1ccc(C2C3=C(CCCC3=O)OC3=C2C(=O)c2ccccc2C3=O)cc1 (stereo not given)
active: HCT-15 colon 2.23% | HT29 colon -29.3% | SNB-75 CNS -99.5% | SNB-19 CNS -1.37% | U251 CNS -86.7% | PC-3 prostate -1.42% | SK-MEL-5 melanoma -95.3% | UACC-62 melanoma -59.7% | LOX IMVI melanoma -72.7% | SK-MEL-28 melanoma -57.5%

C#C[C@@]1(O)[C@@H](CO)O[C@@H](n2cc(I)c3c(N)ncnc32)[C@@H]1O
active: HCT-15 colon 5.73% | HT29 colon 2.8% | SNB-75 CNS -10.1% | SNB-19 CNS 8.06% | U251 CNS -0.637% | PC-3 prostate 4.04% | SK-MEL-5 melanoma -9.34% | UACC-62 melanoma 4.29% | LOX IMVI melanoma -42.3%
inactive: SK-MEL-28 melanoma 43.2%

O=c1c2ccccc2oc2ccc(OCCCCCN3CCCCCC3)cc12
active: SK-MEL-5 melanoma -35.2% | UACC-62 melanoma 2.08%
inactive: HCT-15 colon 33.1% | HT29 colon 12.9% | SNB-75 CNS 77.1% | SNB-19 CNS 84% | U251 CNS 60.3% | PC-3 prostate 80.7% | LOX IMVI melanoma 49.8% | SK-MEL-28 melanoma 86.3%

N#Cc1c(-c2ccc(F)cc2)nc(N/N=C/c2cccc(O)c2)nc1N1CCOCC1
inactive: HCT-15 colon 69.5% | HT29 colon 79.8% | SNB-75 CNS 73.9% | SNB-19 CNS 96.1% | U251 CNS 73.5% | PC-3 prostate 72.7% | SK-MEL-5 melanoma 90% | UACC-62 melanoma 87.7% | LOX IMVI melanoma 85.2% | SK-MEL-28 melanoma 99%

C#CCN1C(=O)c2ccccc2N(CC#C)C12CCN(Cc1cn(CC(=O)Nc3ccccc3C(N)=O)nn1)CC2
inactive: HCT-15 colon 86.8% | HT29 colon 85.1% | SNB-75 CNS 78.3% | SNB-19 CNS 90.5% | U251 CNS 97.2% | PC-3 prostate 83.7% | SK-MEL-5 melanoma 76.9% | UACC-62 melanoma 74.3% | LOX IMVI melanoma 87% | SK-MEL-28 melanoma 93.4%

COC(=O)[C@]1(C)CCC[C@]2(C)[C@H]3C[C@H]4C(C(C)C)=C[C@]3(CC[C@H]21)[C@@H]1C(=O)N(CCC#N)C(=O)[C@@H]14
inactive: HCT-15 colon 83.2% | HT29 colon 70.5% | SNB-75 CNS 93% | SNB-19 CNS 102% | U251 CNS 87.8% | PC-3 prostate 31.2% | SK-MEL-5 melanoma 71.6% | UACC-62 melanoma 62.9% | LOX IMVI melanoma 98.1% | SK-MEL-28 melanoma 108%

Cc1nn(-c2ccc(-c3ccc(OC(F)(F)F)cc3)cc2)c2nc(-c3ccccc3)nc(N)c12
inactive: HCT-15 colon 95.6% | HT29 colon 90.2% | SNB-75 CNS 95% | SNB-19 CNS 90.7% | U251 CNS 85.5% | PC-3 prostate 93.2% | SK-MEL-5 melanoma 100% | UACC-62 melanoma 99.9% | LOX IMVI melanoma 93.8% | SK-MEL-28 melanoma 115%

CC1CCN(CCCCCOc2ccc3oc4ccccc4c(=O)c3c2)CC1
active: SK-MEL-5 melanoma -12.2%
inactive: HCT-15 colon 35.7% | HT29 colon 10.8% | SNB-75 CNS 84.7% | SNB-19 CNS 87.5% | U251 CNS 67.5% | PC-3 prostate 80.8% | UACC-62 melanoma 14.3% | LOX IMVI melanoma 53.3% | SK-MEL-28 melanoma 87.7%

CC(C)(C)CC(C)(C)Cc1ccc(OCCOCC[N+](C)(C)Cc2ccccc2)cc1
inactive: HCT-15 colon 97% | PC-3 prostate 10.1% | LOX IMVI melanoma 10.5% | SK-MEL-28 melanoma 20.5%
active: HT29 colon 9.89% | SNB-75 CNS -9% | SNB-19 CNS -7.68% | U251 CNS 2.86% | SK-MEL-5 melanoma -98.8% | UACC-62 melanoma -36.1%

C=C(C)[C@@H]1CCC=C2CC[C@]3(C)[C@H](CC[C@@H]4[C@@]5(C)CCCNC(C)(C)[C@@H]5CC[C@]43C)[C@H]21
active: HCT-15 colon -17.7% | HT29 colon 3.02% | U251 CNS -73% | LOX IMVI melanoma -43.4%
inactive: SNB-75 CNS 100% | SNB-19 CNS 15.3% | PC-3 prostate 38.2% | SK-MEL-5 melanoma 81.9% | UACC-62 melanoma 87.7% | SK-MEL-28 melanoma 96.7%

CNCc1cccc2c1OCCOCCOCCN(CCN1CCOCC1)S(=O)(=O)c1ccc(cc1)-c1cnc(N)c(n1)C(=O)N2
inactive: HCT-15 colon 74.8% | HT29 colon 24.5% | SNB-75 CNS 16.7% | SNB-19 CNS 76.3% | U251 CNS 53.8% | PC-3 prostate 50.1% | SK-MEL-5 melanoma 76.6% | UACC-62 melanoma 73% | LOX IMVI melanoma 28.4% | SK-MEL-28 melanoma 76.3%
